Measured values published in PubChem BioAssay (NCATS).
Results filed as inconclusive are left out. Activity calls are given as the source filed them. Unless noted, calls follow the shape of the dose curve; as a rule, active = well fitted curve in the direction sought with a large enough effect; inconclusive = small, poorly fitted or top-dose-only effect, or another doubt; inactive = no such curve, though single readings can be large; an effect the other way counts as inactive or inconclusive.

Key:
[1] = AP1 Signaling Pathway (AID 357; active = well fitted curve in either direction with a large enough effect, not every such curve was filed as active;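 also: ME-180 reporter cells stimulated with EGF at its EC50 level; % is scaled to controls: 0 for no effect and ±100 for the full control effect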)
In short: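 First, ME-180 AP-1-bla cells were cultured overnight at 37 °C in low-serum Opti-MEM. Next, titrated compounds with EC50 EGF were incubated 5 hours. Finally, CCF4 was added for 2.5 hours and the 460/530 nm ratio recorded.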

[2] = NFAT Signaling Pathway (AID 444; active = well fitted curve in either direction with a large enough effect, not every such curve was filed as active;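 also: carbachol stimulus at about its EC50 of 1 µM final; % is scaled to controls: 0 for no effect and ±100 for the full control effect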); conditions: Jurkat NFAT-bla M1, carbachol, beta-lactamase ratio, 5 h; at 17.2 µM (top of the series) unless noted
In short: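 Jurkat cells with NFAT-driven β-lactamase reporter and co-expressed M1 receptor, stimulated with carbachol (final 1 uM, ~EC50), compound titration, 5 h at 37 °C. CCF4 loaded 1 h at RT; 460/530 nm ratio gave %activity and AC50.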

[3] = Stat Signaling Pathway (AID 446; active = well fitted curve in either direction with a large enough effect, not every such curve was filed as active;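 also: ME-180 cervical cancer cells given 40 pM IL-6 alongside compound; SIE-controlled beta-lactamase reporter measured as 460/530 nm FRET emission ratio; % is scaled to controls: 0 for no effect and ±100 for the full control effect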)
In short: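 Screening format detects activators and inhibitors alike: ME-180 SIE-bla cells stimulated at 40 pM IL-6 for 5 hrs with compound, then dual-emission beta-lactamase read at 405 nm excitation.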

[4] = biological target: Glucocorticoid receptor (Homo sapiens) (UniProt P04150); experiment: GR-GFP Redistribution (AID 450;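 active = compounds whose dose series gives a full or clear partial fitted curve of increased nuclear translocation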; also: potency is read from the fitted curve at half-maximal effect); conditions: U2OS GR-GFP nuclear translocation, laser cytometry, 2 h
Sequence of Glucocorticoid receptor (Homo sapiens) (P04150 whole entry, looked up, the tested form may be a part): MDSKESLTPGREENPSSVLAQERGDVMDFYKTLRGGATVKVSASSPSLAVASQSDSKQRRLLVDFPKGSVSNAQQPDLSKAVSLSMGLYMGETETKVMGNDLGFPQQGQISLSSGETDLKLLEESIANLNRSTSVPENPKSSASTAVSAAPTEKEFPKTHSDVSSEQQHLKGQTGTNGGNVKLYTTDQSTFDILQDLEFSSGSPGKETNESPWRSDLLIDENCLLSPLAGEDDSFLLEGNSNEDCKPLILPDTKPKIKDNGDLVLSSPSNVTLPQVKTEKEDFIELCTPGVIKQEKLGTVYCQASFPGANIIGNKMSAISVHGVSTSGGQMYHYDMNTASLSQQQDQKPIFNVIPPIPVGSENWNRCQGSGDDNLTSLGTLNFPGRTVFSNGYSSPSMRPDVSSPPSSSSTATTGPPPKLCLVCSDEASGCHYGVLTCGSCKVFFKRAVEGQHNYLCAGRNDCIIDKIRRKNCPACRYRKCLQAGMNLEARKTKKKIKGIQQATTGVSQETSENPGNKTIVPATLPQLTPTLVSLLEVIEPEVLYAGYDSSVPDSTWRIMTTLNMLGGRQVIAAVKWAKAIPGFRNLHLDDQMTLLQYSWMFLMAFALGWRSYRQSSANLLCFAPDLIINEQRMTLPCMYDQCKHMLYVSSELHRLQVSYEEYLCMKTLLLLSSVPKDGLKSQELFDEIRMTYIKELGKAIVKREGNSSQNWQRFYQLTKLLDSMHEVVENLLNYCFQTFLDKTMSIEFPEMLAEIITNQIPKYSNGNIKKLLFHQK

[5] = biological target: Glucocorticoid receptor (Homo sapiens) (UniProt P04150); experiment: GR-EFC Redistribution (AID 451; calls by dose curve; also: potency is read from the fitted curve at half-maximal effect); conditions: CHO-K1 GR-EFC translocation, beta-gal luminescence, 2 h
In short: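 CHO-K1 cells expressing nuclear EA and GR-ED fragments of b-gal; compounds titrated up to 46 uM final, 2 h at 37 C. GR nuclear translocation read as complemented b-gal luminescence after 1 h RT detection.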

[6] = biological target: Mitogen-activated protein kinase 10 (Mus musculus) (UniProt Q61831); experiment: JNK3 AlphaScreen Assay (AID 530; active = well fitted curve in either direction with a large enough effect, not every such curve was filed as active;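 also: kinase came from lysate of stimulated human HepG2 cells; signal reports phosphorylation of biotinylated GST-cJun 1-79 at Ser73 with 10 µM ATP; % is scaled to controls: 0 for no effect and ±100 for the full control effect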)
In short: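 Pre-activated (IL-1β/TNFα) JNK3 in HepG2 lysates phosphorylates biotin-GST-cJun(1-79), 10 uM ATP; anti-phospho-cJun(Ser73) AlphaScreen read at room temperature, pH 7.6 Tris buffer. Compounds pre-incubated 15 min as titrations.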

[7] = biological target: 3',5'-cyclic-AMP phosphodiesterase 4B (Homo sapiens) (UniProt Q07343); experiment: qHTS Assay for Inhibitors of PDE-IV (AID 607; active = well fitted activation curve with a large enough effect in the main read-out, with a control signal flat, not every such curve was filed as active; also: % of control where 0% means no effect)
Sequence of 3',5'-cyclic-AMP phosphodiesterase 4B (Homo sapiens) (Q07343 whole entry, looked up): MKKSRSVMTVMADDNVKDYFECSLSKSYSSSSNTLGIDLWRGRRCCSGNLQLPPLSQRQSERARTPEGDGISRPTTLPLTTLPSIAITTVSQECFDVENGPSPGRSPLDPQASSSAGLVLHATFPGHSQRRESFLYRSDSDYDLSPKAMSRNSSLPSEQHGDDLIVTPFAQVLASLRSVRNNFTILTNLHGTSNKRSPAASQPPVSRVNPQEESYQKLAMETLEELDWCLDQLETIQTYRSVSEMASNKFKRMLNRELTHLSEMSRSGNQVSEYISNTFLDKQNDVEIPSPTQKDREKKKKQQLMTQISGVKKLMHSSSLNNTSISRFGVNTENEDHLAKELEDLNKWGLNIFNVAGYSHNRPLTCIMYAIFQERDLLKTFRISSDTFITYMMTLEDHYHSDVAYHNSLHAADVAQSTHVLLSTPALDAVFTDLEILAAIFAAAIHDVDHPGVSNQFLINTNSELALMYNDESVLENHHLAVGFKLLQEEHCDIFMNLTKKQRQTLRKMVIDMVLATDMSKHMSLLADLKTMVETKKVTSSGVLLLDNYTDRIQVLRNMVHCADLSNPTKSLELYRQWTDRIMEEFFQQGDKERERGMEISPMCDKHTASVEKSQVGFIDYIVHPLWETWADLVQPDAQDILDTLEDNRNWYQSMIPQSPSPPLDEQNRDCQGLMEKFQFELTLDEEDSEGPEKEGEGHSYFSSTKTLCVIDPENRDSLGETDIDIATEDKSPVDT
In short: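 The readout is membrane depolarisation from a cAMP-sensing CNG channel, detected with a potential dye at ex 535/em 590. Cells were HEK293-derived (endogenous PDE-IV) at 1000 cells/well, titrated up to 22.9 uM final.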

[8] = qHTS Assay for Lipid Storage Modulators (AID 1519; calls by dose curve); conditions: Drosophila S3 cells, BODIPY lipid droplet/cell ratio, laser cytometry, cells loaded with oleic acid
In short: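 Cells seeded at 5,000 per well were treated with compounds over a concentration series and loaded with oleic acid (400 uM, as added). Lipid droplet fluorescence (488 nm excitation, 500-530 nm channel) was read by laser-scanning cytometry and normalized to 20 uM Triacsin C.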

[9] = biological target: ATP-dependent 6-phosphofructokinase (Trypanosoma brucei brucei) (UniProt O15648); experiment: qHTS Assay to Find Inhibitors of T. brucei phosphofructokinase: hit validation (AID 492961)
Sequence of ATP-dependent 6-phosphofructokinase (Trypanosoma brucei brucei) (O15648 whole entry, looked up): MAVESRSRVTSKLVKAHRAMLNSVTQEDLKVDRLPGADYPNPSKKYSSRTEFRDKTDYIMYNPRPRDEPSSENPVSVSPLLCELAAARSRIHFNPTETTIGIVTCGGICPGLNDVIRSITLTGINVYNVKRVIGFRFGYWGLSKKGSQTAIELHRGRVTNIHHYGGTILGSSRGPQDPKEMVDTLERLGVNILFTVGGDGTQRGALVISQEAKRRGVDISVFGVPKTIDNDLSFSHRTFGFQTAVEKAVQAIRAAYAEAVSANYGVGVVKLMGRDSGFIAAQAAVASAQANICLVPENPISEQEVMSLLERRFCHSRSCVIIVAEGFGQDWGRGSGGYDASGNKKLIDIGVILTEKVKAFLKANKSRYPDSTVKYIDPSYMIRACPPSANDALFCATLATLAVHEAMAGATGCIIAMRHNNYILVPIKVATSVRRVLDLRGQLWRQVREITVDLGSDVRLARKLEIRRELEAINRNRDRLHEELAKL
In short: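 Inhibition of parasite PFK is measured as reduced ADP formation, quantified via luciferase after ATP depletion. Assay used 0.1 mM ATP, 0.5 mM F6P, 1.25 nM enzyme, 45 min incubation.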

[10] = biological target: Ubiquitin carboxyl-terminal hydrolase 1 (Homo sapiens) (UniProt O94782); experiment: Inhibitors of USP1/UAF1: Pilot qHTS (AID 504865); also: nearly all actives have a fitted effect of over 35% in size; also: potency is read from the fitted curve at half-maximal effect
Sequence of Ubiquitin carboxyl-terminal hydrolase 1 (Homo sapiens) (O94782 whole entry, looked up): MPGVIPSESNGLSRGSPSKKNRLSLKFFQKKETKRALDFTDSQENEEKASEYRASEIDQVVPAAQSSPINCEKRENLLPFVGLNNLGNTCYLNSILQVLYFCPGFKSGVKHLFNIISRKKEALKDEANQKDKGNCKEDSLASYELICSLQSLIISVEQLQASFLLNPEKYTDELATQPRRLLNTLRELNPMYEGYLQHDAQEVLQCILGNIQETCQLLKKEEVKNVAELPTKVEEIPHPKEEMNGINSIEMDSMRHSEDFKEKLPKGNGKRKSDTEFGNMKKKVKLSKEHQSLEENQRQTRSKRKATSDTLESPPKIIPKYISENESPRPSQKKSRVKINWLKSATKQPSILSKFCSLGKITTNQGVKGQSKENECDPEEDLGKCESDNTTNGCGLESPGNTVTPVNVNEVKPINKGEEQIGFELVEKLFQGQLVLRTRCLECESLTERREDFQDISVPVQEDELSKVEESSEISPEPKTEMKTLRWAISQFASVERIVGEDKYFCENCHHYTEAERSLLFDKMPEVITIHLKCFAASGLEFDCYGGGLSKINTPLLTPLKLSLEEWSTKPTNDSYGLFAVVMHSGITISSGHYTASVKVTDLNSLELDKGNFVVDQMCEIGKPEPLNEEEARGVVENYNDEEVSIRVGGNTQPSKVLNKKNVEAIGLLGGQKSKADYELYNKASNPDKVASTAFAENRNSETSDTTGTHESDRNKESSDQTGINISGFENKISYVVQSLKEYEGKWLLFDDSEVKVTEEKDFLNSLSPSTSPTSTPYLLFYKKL
In short: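 1nM USP1/UAF1 + cpd, 15 min RT; start w/ Ub-Rho 150nM final; kinetic FL 480/540 nm, 6 reads q60 s. Buffer 50mM HEPES pH 7.8, 0.5mM EDTA, 1mM TCEP, 0.01% Tween-20, 0.1 mg/ml BSA.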

[11] = biological target: Luciferin 4-monooxygenase (Photinus pyralis) (UniProt P08659); experiment: Biochemical firefly luciferase enzyme assay for NPC (AID 624030);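 also: purified P. pyralis luciferase at 10 nM with luciferin and ATP substrate; 0% = DMSO and -100% = full luciferase inhibition by PTC124 control; nearly all actives have a fitted effect of over 70% in size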
Sequence of Luciferin 4-monooxygenase (Photinus pyralis) (P08659 whole entry, looked up): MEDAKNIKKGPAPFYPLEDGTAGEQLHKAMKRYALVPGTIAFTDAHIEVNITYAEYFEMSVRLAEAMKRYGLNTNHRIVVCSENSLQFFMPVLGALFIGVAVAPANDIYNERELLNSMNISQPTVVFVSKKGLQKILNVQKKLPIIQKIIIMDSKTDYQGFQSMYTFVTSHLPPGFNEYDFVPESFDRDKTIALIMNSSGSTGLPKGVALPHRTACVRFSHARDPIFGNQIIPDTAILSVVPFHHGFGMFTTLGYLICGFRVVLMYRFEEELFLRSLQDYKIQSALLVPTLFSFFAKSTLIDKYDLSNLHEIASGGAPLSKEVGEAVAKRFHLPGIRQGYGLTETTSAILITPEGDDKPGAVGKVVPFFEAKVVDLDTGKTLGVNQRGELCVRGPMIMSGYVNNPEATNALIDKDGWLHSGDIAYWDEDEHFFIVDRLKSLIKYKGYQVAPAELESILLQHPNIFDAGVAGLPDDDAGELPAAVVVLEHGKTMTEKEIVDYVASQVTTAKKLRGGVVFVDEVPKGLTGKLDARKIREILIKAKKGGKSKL
In short: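 Purified P. pyralis luciferase at 10 nM in 50 mM Tris Acetate (final), luminescence read within 5 minutes of enzyme addition to compounds. Activity normalised to PTC124 versus DMSO; concentration-response curves classed by r2, magnitude and activity.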

[12] = qHTS profiling for inhibitors of Plasmodium falciparum proliferation (AID 504749);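 also: 0% = DMSO vehicle and full inhibition = artemisinin control; nearly all actives have a fitted effect of over 60% in size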; conditions: P. falciparum in erythrocytes, SYBR Green DNA, 72 h, at 12.8 µM (top of the series)
In short: (§1)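 P. falciparum-infected erythrocytes (0.3% parasitemia, 2.5% hematocrit) incubated with compound 72 h at 37 C, 5% CO2. Parasite DNA detected by SYBR Green after lysis, overnight at room temperature; normalised to 0.29 uM artemisinin and DMSO.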

C2A = experiment: as above; conditions: P. falciparum in erythrocytes, SYBR Green DNA, 72 h; series mostly up to 12.8 µM
In short: as §1

CP238 = experiment: as above; conditions: P. falciparum in erythrocytes, SYBR Green DNA, 72 h; series mostly up to 12.8 µM
In short: as §1

CP252 = experiment: as above; conditions: P. falciparum in erythrocytes, SYBR Green DNA, 72 h; series mostly up to 12.8 µM
In short: as §1

DIV14 = experiment: as above; conditions: P. falciparum in erythrocytes, SYBR Green DNA, 72 h; series mostly up to 12.8 µM
In short: as §1

JCK = experiment: as above; conditions: P. falciparum in erythrocytes, SYBR Green DNA, 72 h; series mostly up to 12.8 µM
In short: as §1

N140 = experiment: as above; conditions: P. falciparum in erythrocytes, SYBR Green DNA, 72 h; series mostly up to 12.8 µM
In short: as §1

SC27B = experiment: as above; conditions: P. falciparum in erythrocytes, SYBR Green DNA, 72 h; series mostly up to 12.8 µM
In short: as §1

W2 = experiment: as above; conditions: P. falciparum in erythrocytes, SYBR Green DNA, 72 h; series mostly up to 12.8 µM
In short: as §1

[13] = measured here: cell count channel max response
[14] = measured here: lipid channel max response

CCCC(=O)Nc1ccc(OC[C@@H](O)CNC(C)C)c(C(C)=O)c1
-3.96%: max response [8, 14]
inactive: outcome [1] | activity change, negative = inhibition [2] -10.7% | outcome [3] | Potency [4] > 20.6 µM | Potency [5] > 20.6 µM | Potency [6] | outcome [7] | activity change, negative = inhibition ([8]; at 25.7 µM (top of the series)) -2.69% | outcome [9] | Potency [10] | Potency [11]
-0.4%: max response [8, 13]

Cn1nnnc1SCC1=C(C(=O)O)N2C(=O)[C@@H](NC(=O)[C@@H](O)c3ccccc3)[C@@H]2SC1
inactive: outcome [1] | activity change, negative = inhibition [2] -2.02% | outcome [3] | Potency [4] > 20.6 µM | Potency [5] > 20.6 µM | Potency [6] | outcome [7] | activity change, negative = inhibition ([8]; at 25.7 µM (top of the series)) 2.73% | outcome [9] | Potency [10] | Potency [11] | activity, negative = inhibition ([12]; parasite line A) 11.7% | activity, negative = inhibition ([12]; parasite line B) 11% | Potency (C2A) | Potency (CP238) | Potency (CP252) | Potency (DIV14) | Potency (JCK) | Potency (N140) | Potency (SC27B) | Potency (W2)
-13.8%: max response [8, 14]
-4.52%: max response [8, 13]

NC[C@@H]1O[C@H](O[C@@H]2[C@H](O[C@@H]3O[C@H](CO)[C@@H](O)[C@@H]3O)[C@@H](O)[C@@H](N)C[C@H]2N)[C@@H](N)[C@H](O)[C@@H]1O
inactive: outcome [1] | activity change, negative = inhibition [2] -8.79% | outcome [3] | Potency [4] > 20.6 µM | Potency [5] > 20.6 µM | Potency [6] | outcome [7] | activity change, negative = inhibition ([8]; at 25.7 µM (top of the series)) -2.12% | outcome [9] | Potency [10] | Potency [11] | activity, negative = inhibition ([12]; parasite line A) -3.69% | activity, negative = inhibition ([12]; parasite line B) 2.48% | Potency (C2A) | Potency (CP238) | Potency (CP252) | Potency (DIV14) | Potency (JCK) | Potency (N140) | Potency (SC27B) | Potency (W2)
-8.12%: max response [8, 13]
-11.1%: max response [8, 14]

CC(=O)Nc1cc2ccccc2oc1=O
-11.4%: max response [8, 14]
inactive: outcome [1] | activity change, negative = inhibition [2] -6.5% | outcome [3] | Potency [4] > 20.6 µM | Potency [5] > 20.6 µM | Potency [6] | outcome [7] | activity change, negative = inhibition ([8]; at 25.7 µM (top of the series)) 2.36% | Potency [10]
-14.5%: max response [8, 13]

c1ccc(CNc2ncnc3nc[nH]c23)cc1
inactive: outcome [1] | activity change, negative = inhibition [2] 7.66% | outcome [3] | Potency [4] > 20.6 µM | Potency [5] > 20.6 µM | Potency [6] | outcome [7] | activity change, negative = inhibition ([8]; at 25.7 µM (top of the series)) -0.17% | Potency [10]
-12.9%: max response [8, 14]
-13.8%: max response [8, 13]

CC(=O)OCC(=O)[C@@]12OC(C)(C)O[C@@H]1C[C@H]1[C@H]3C[C@H](F)C4=CC(=O)C=C[C@@]4(C)[C@]3(F)[C@H](O)C[C@@]12C
-17.4%: max response [8, 14]
active: Potency [4] 0.00175 µM | Potency [5] 0.0128 µM
-13.1%: max response [8, 13]
inactive: outcome [1] | activity change, negative = inhibition [2] -1.01% | outcome [3] | Potency [6] | outcome [7] | activity change, negative = inhibition ([8]; at 25.7 µM (top of the series)) -1.78% | outcome [9] | Potency [10] | Potency [11] | activity, negative = inhibition ([12]; parasite line A) -6.81% | activity, negative = inhibition ([12]; parasite line B) -12% | Potency (C2A) | Potency (CP238) | Potency (CP252) | Potency (DIV14) | Potency (JCK) | Potency (N140) | Potency (SC27B) | Potency (W2)

C[C@@H]1[C@H](C)CC[C@@]2(C(=O)O[C@H]3O[C@@H](CO[C@H]4O[C@@H](CO)[C@@H](O[C@H]5O[C@@H](C)[C@@H](O)[C@@H](O)[C@@H]5O)[C@@H](O)[C@@H]4O)[C@@H](O)[C@@H](O)[C@@H]3O)CC[C@]3(C)C(=CC[C@H]4[C@@]5(C)C[C@@H](O)[C@@H](O)[C@](C)(CO)[C@@H]5CC[C@@]43C)[C@@H]12
-10.2%: max response [8, 14]
inactive: outcome [1] | activity change, negative = inhibition [2] -1.63% | outcome [3] | Potency [4] > 20.6 µM | Potency [5] > 20.6 µM | Potency [6] | outcome [7] | activity change, negative = inhibition ([8]; at 25.7 µM (top of the series)) -3.24% | Potency [10]
-4%: max response [8, 13]

CC(C)n1c(/C=C\[C@@H](O)C[C@@H](O)CC(=O)O)c(-c2ccc(F)cc2)c2ccccc21
-6.17%: max response [8, 13]
inactive: outcome [1] | activity change, negative = inhibition [2] 6.57% | outcome [3] | Potency [4] > 20.6 µM | Potency [5] > 20.6 µM | Potency [6] | outcome [7] | activity change, negative = inhibition ([8]; at 25.7 µM (top of the series)) -2.74%
-6.63%: max response [8, 14]

Fc1ccc(Nc2nc(-c3cccnc3)nc3ccccc23)cc1
inactive: outcome [1] | activity change, negative = inhibition [2] -9.74% [at 7.69 µM] | outcome [3] | Potency [4] > 46 µM | Potency [5] > 46 µM | activity change, negative = inhibition ([8]; at 57.5 µM (top of the series)) 7.7%
active: Potency [10] 39.8 µM
-6.31%: max response [8, 13]
0.257%: max response [8, 14]

CN1CCCN=C1/C=C\c1cccs1
inactive: outcome [1] | activity change, negative = inhibition [2] -25.3% | outcome [3] | Potency [4] > 20.6 µM | Potency [5] > 20.6 µM | Potency [6] | outcome [7] | activity change, negative = inhibition ([8]; at 25.7 µM (top of the series)) 0.765% | Potency [11]
-6.05%: max response [8, 13]
-6.06%: max response [8, 14]

C[C@@H]1[C@H](C)CC[C@@]2(C(=O)O)CC[C@]3(C)C(=CC[C@H]4[C@@]5(C)CC[C@@H](O)C(C)(C)[C@@H]5CC[C@@]43C)[C@@H]12
-6.67%: max response [8, 13]
inactive: outcome [1] | activity change, negative = inhibition [2] -17.6% | outcome [3] | Potency [4] > 20.6 µM | Potency [5] > 20.6 µM | outcome [7] | activity change, negative = inhibition ([8]; at 25.7 µM (top of the series)) -4.31% | Potency [10]
-11%: max response [8, 14]

O[C@H](c1cc(C(F)(F)F)nc2c(C(F)(F)F)cccc12)[C@H]1CCCCN1
inactive: outcome [1] | activity change, negative = inhibition [2] 24.6% | outcome [3] | Potency [4] > 20.6 µM | Potency [5] > 20.6 µM | Potency [6] | outcome [7] | activity change, negative = inhibition ([8]; at 25.7 µM (top of the series)) -11.8% | Potency [10]
-16.3%: max response [8, 13]
-23.7%: max response [8, 14]

CC(C)(C)NC[C@H](O)COc1cccc2c1C[C@@H](O)[C@@H](O)C2
inactive: outcome [1] | activity change, negative = inhibition [2] -3.7% | outcome [3] | Potency [5] > 20.6 µM | outcome [7] | activity change, negative = inhibition ([8]; at 25.7 µM (top of the series)) -2.96% | outcome [9] | Potency [10] | Potency [11] | activity, negative = inhibition ([12]; parasite line A) 4.79% | activity, negative = inhibition ([12]; parasite line B) 2.07% | Potency (C2A) | Potency (CP238) | Potency (CP252) | Potency (DIV14) | Potency (JCK) | Potency (N140) | Potency (SC27B) | Potency (W2)
-13.2%: max response [8, 14]
-8.96%: max response [8, 13]
